Experiment in all cases: DAPPL (digital affinity profiling via proximity ligation, sequencing); 10 mM Tris-HCl pH 7.5, 50 mM NaCl, 1 mM DTT, 4% glycerol, room temperature, 30 min; GST-TFs on glutathione beads, 16-mer random dsDNA library, 0.1% formaldehyde crosslink after washing; high values mean tight binding
For test [1], the target named is T1, FEV (Homo sapiens, UniProt Q99581 1-238).
T1 sequence: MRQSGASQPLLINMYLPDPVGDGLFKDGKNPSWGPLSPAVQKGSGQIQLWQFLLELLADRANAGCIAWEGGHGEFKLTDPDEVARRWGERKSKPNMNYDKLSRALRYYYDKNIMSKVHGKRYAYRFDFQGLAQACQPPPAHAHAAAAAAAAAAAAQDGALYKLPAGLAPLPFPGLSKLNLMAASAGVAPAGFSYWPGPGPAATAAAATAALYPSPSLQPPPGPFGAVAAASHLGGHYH
Particulars: protein: recombinant; tags: N-terminal GST; dsDNA, one strand shown. The gist of the method: (§1)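 A tag-only sample was pooled with DNA-barcoded human transcription factors that had been expressed in yeast as GST fusions and captured on glutathione beads. The pools were incubated for 30 min at room temperature with 200 nmole of a random double-stranded 16-mer DNA library in Tris/NaCl/DTT/glycerol buffer, then washed, crosslinked with 0.1% formaldehyde, proximity-ligated (BsaI/T4 ligase, 1 h, 37 °C), PCR-amplified and sequenced on an Illumina NextSeq500. Binding signal is each hexamer's read frequency for a factor divided by its frequency for the tag-only sample.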

The target in test [2] is ETV5 (Homo sapiens, UniProt P41161 1-510). Particulars: protein: recombinant; tags: N-terminal GST; dsDNA, one strand shown. The gist of the method: as §1
ETV5, sequence (P41161 whole entry): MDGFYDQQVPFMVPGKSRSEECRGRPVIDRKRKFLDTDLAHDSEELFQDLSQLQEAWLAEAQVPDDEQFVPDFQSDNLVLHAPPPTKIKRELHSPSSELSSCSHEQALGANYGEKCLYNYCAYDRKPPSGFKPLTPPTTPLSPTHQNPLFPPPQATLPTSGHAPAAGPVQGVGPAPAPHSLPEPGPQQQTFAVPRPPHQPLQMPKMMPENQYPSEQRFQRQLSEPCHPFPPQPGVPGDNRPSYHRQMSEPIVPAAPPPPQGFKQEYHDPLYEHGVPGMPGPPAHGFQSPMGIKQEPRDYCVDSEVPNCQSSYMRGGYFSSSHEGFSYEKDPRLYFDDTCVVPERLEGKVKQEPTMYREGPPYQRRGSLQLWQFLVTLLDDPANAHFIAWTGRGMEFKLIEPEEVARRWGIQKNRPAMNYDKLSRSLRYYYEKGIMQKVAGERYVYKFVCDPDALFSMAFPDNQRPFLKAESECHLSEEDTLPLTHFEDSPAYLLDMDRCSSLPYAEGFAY
The target of test [3] is HSF1 (Homo sapiens, UniProt Q00613 1-529). Particulars: protein: recombinant; tags: N-terminal GST; chain copies: 3; dsDNA, one strand shown. The gist of the method: as §1
HSF1, sequence (Q00613 whole entry): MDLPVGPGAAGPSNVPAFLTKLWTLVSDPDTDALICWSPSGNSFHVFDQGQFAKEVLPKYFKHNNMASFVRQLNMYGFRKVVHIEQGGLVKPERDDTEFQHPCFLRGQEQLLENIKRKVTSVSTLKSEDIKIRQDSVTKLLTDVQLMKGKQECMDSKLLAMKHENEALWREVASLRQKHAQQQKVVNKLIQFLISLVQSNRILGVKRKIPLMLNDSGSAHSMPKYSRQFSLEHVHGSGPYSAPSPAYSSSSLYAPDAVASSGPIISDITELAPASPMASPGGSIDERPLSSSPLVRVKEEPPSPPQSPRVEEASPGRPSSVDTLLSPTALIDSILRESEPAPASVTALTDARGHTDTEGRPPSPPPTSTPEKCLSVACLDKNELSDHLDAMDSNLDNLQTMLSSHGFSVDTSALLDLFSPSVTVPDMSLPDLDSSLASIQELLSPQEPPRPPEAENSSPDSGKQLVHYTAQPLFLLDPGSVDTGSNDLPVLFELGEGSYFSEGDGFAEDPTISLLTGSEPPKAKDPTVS
In test [4] the target is T2, SPIC (Homo sapiens, UniProt Q8N5J4 1-248).
T2 sequence: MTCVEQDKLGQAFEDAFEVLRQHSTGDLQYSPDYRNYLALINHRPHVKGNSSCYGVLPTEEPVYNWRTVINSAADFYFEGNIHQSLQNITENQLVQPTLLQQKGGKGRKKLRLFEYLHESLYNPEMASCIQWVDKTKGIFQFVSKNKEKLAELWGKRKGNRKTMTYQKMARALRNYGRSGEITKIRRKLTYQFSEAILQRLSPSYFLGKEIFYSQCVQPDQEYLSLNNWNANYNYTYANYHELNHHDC
Particulars: protein: recombinant; tags: N-terminal GST; dsDNA, one strand shown. The gist of the method:
as §1

The target in test [5] is ELF4 (Homo sapiens, UniProt Q99607 1-663). Particulars: protein: recombinant; tags: N-terminal GST; dsDNA, one strand shown. The gist of the method: as §1
ELF4, sequence (Q99607 whole entry): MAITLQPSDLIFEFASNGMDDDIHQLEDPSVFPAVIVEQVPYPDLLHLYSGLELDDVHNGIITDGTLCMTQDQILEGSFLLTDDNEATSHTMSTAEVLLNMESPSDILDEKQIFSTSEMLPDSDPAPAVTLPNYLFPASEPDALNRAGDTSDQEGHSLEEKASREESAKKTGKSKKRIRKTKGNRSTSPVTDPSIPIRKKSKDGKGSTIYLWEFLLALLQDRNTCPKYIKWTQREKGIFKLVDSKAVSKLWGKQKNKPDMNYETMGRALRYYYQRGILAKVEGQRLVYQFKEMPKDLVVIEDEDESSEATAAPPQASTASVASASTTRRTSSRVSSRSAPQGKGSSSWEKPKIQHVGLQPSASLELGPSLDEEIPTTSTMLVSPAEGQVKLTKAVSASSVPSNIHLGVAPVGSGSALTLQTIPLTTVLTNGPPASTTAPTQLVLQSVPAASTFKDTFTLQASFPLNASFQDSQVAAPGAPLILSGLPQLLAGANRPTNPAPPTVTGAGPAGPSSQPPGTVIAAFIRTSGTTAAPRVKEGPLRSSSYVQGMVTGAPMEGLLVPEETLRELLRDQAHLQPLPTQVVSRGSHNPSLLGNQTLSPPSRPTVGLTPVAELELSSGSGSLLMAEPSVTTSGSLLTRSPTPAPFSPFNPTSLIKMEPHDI
Test [6] concerns the target T3, ELK4 (Homo sapiens, UniProt P28324-2 1-405).
T3 sequence: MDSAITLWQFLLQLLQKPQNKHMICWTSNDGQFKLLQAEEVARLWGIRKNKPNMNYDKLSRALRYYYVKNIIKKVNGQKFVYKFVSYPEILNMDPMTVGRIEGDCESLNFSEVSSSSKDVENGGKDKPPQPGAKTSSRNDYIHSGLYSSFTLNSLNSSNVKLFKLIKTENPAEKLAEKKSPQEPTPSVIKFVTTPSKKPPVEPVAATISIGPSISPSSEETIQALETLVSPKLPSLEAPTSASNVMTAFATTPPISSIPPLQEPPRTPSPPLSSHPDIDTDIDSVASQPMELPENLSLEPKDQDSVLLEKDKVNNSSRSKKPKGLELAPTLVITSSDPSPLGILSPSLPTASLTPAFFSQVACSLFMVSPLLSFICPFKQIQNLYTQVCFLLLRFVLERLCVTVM
Particulars: protein: recombinant; tags: N-terminal GST; dsDNA, one strand shown. The gist of the method: as §1

Test [7] concerns the target T4, ETV2 (Homo sapiens, UniProt O00321 1-342).
T4 sequence: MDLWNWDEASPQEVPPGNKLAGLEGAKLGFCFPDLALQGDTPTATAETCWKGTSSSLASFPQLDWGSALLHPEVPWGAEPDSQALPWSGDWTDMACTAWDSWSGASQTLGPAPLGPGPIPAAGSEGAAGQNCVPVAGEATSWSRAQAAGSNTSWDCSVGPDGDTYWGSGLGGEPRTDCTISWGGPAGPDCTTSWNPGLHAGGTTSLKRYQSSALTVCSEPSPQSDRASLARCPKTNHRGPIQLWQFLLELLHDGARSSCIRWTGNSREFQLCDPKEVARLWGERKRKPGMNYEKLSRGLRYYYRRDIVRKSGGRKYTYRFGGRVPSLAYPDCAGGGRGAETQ
Particulars: protein: recombinant; tags: N-terminal GST; dsDNA, one strand shown. The gist of the method:
as §1

Test [8] concerns the target T5, ELF3 (Homo sapiens, UniProt P78545 1-371).
T5 sequence: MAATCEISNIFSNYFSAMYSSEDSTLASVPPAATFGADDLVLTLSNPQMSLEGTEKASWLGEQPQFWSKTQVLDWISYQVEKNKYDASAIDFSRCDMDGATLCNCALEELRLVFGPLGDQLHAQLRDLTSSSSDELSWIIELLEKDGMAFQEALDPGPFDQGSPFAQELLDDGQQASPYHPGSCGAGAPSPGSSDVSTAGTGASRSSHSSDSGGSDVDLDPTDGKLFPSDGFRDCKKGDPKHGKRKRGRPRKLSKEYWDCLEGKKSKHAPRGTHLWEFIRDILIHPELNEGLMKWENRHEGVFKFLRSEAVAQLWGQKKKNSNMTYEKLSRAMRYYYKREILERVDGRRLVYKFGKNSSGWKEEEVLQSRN
Particulars: protein: recombinant; tags: N-terminal GST; dsDNA, one strand shown. The gist of the method:
as §1

Test [9] concerns the target CRX (Homo sapiens, UniProt O43186 1-299). Particulars: protein: recombinant; tags: N-terminal GST; dsDNA, one strand shown. The gist of the method: as §1
Test [10] addresses ETV1 (Homo sapiens, UniProt P50549 1-477). Particulars: protein: recombinant; tags: N-terminal GST; dsDNA, one strand shown. The gist of the method:
as §1

Test [11] has as its target T6, ERF (Homo sapiens, UniProt P50548 1-548).
T6 sequence: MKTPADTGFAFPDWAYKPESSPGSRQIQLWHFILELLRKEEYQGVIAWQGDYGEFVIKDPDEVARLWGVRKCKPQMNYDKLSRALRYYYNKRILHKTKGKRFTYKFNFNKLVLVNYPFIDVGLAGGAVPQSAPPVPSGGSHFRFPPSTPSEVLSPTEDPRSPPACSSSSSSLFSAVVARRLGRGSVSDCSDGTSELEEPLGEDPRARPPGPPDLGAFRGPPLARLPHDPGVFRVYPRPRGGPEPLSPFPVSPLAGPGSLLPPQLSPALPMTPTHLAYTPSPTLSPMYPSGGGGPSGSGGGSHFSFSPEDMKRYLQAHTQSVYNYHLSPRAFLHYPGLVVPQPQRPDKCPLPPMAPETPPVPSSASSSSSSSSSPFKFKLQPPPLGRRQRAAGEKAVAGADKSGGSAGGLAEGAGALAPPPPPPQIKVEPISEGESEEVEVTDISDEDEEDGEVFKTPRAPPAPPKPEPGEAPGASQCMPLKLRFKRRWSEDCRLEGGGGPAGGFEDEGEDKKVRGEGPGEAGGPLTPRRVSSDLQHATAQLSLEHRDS
Particulars: protein: recombinant; tags: N-terminal GST; dsDNA, one strand shown. The gist of the method: as §1

For test [12], the target named is T7, ETV3L (Homo sapiens, UniProt Q6ZN32 1-361).
T7 sequence: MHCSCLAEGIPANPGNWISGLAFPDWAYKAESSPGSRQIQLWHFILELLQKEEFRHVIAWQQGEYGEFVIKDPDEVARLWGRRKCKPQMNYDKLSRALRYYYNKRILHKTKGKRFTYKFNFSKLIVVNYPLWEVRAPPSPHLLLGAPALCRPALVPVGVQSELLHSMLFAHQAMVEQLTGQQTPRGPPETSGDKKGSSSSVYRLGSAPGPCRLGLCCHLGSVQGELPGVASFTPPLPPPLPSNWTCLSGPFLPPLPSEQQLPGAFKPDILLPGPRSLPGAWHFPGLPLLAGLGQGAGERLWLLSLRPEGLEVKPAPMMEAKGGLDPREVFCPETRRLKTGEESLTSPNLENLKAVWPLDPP
Particulars: protein: recombinant; tags: N-terminal GST; dsDNA, one strand shown. The gist of the method: as §1

In test [13] the target is T8, ETS2 (Homo sapiens, UniProt P15036 1-469).
T8 sequence: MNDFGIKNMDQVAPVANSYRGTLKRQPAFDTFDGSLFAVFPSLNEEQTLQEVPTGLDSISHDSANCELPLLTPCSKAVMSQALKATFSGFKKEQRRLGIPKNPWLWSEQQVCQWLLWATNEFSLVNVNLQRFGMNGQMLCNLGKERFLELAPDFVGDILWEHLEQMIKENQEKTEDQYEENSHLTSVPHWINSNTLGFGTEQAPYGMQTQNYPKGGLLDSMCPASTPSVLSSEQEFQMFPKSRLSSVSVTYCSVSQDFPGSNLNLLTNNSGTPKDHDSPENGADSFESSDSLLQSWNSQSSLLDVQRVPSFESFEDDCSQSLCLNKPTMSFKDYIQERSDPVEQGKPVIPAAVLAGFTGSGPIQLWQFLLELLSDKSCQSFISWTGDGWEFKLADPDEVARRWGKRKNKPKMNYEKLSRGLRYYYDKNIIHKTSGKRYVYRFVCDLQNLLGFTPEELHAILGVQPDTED
Particulars: protein: recombinant; tags: N-terminal GST; dsDNA, one strand shown. The gist of the method: as §1

For test [14], the target named is T9, SPDEF (Homo sapiens, UniProt O95238 1-335).
T9 sequence: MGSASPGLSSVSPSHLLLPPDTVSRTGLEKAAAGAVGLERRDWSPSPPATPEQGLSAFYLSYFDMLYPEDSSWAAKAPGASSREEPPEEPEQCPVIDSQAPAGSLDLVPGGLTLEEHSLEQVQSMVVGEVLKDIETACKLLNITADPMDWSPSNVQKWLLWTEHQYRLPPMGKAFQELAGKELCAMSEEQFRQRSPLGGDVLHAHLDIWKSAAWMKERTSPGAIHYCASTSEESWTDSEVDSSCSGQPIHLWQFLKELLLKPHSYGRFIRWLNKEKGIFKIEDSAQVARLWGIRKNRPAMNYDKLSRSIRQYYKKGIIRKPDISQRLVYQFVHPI
Particulars: protein: recombinant; tags: N-terminal GST; dsDNA, one strand shown. The gist of the method:
as §1

Test [15] has as its target T10, ETV7 (Homo sapiens, UniProt Q9Y603 1-341).
T10 sequence: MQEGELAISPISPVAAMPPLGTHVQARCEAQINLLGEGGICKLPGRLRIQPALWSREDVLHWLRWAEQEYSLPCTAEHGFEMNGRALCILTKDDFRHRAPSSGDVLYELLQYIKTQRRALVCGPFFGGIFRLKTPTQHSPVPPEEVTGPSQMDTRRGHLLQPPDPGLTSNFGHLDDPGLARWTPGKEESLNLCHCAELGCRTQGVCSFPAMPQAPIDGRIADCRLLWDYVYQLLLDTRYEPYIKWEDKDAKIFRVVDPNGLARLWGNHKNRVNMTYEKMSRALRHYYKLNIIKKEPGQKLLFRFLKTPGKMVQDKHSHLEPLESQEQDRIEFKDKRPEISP
Particulars: protein: recombinant; tags: N-terminal GST; dsDNA, one strand shown. The gist of the method:
as §1

The target in test [16] is T11, ELF5 (Homo sapiens, UniProt Q9UKW6-2 1-255).
T11 sequence: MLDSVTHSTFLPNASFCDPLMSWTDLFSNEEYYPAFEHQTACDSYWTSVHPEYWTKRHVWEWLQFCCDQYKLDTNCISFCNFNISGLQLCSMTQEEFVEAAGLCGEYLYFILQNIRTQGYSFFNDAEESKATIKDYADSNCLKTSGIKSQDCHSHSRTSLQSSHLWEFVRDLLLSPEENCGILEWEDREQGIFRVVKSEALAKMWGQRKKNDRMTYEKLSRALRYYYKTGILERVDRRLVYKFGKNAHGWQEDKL
Particulars: protein: recombinant; tags: N-terminal GST; dsDNA, one strand shown. The gist of the method:
as §1

Test [17] addresses T12, ETV3 (Homo sapiens, UniProt P41162-2 1-143).
T12 sequence: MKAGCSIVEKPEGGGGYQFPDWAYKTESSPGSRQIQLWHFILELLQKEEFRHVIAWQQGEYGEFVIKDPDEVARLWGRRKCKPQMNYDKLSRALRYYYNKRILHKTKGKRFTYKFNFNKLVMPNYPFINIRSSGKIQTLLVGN
Particulars: protein: recombinant; tags: N-terminal GST; dsDNA, one strand shown. The gist of the method: as §1

Test [18] deals with ETV6 (Homo sapiens, UniProt P41212 1-452). Particulars: protein: recombinant; tags: N-terminal GST; dsDNA, one strand shown. The gist of the method: as §1
ETV6, sequence (P41212 whole entry): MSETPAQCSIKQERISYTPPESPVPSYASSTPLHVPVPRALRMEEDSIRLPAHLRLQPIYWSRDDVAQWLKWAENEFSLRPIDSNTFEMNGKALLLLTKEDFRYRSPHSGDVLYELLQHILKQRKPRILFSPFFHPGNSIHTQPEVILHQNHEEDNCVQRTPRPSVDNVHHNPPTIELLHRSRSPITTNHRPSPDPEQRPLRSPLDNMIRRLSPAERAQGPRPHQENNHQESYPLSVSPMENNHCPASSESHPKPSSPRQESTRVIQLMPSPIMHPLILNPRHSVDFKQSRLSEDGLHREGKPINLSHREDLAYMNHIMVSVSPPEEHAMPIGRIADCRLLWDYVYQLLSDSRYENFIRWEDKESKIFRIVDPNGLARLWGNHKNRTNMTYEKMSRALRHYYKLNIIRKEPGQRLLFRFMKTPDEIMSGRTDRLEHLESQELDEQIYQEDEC

CRX, sequence (O43186 whole entry): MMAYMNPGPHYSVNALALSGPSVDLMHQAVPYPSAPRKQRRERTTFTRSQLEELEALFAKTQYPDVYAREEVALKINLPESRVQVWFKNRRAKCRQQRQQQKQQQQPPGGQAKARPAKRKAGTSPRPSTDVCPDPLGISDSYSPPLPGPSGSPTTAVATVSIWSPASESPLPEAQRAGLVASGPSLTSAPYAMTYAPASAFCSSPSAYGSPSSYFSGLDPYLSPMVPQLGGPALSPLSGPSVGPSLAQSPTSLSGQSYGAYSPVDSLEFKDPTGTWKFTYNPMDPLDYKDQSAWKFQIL
ETV1, sequence (P50549 whole entry): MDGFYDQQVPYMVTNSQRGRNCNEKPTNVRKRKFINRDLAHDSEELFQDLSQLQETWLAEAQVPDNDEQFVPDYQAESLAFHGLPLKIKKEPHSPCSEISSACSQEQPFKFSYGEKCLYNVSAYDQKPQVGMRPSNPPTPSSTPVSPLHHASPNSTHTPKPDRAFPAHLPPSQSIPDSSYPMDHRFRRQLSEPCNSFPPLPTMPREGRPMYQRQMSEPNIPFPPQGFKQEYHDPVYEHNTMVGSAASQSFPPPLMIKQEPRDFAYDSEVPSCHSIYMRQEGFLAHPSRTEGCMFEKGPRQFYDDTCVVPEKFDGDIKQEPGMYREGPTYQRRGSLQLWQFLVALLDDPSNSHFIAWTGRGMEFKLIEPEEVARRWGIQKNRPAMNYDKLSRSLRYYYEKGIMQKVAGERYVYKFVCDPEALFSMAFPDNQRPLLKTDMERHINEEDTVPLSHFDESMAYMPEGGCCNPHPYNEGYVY

As for TTGACA, the binding signal in test [1] was 1.34 fold enrichment (6-mer frequency, TF over GST control); in test [2], 1.28 fold enrichment (6-mer frequency, TF over GST control); in [3], 1.19 fold enrichment (6-mer frequency, TF over GST control); in test [4] it was 1.21 fold enrichment (6-mer frequency, TF over GST control); in test [5], 1.3 fold enrichment (6-mer frequency, TF over GST control); in [6] it was 1.47 fold enrichment (6-mer frequency, TF over GST control). The binding signal in test [7] was 1.36 fold enrichment (6-mer frequency, TF over GST control); in test [8] it was 1.51 fold enrichment (6-mer frequency, TF over GST control); in [9] it was 1.22 fold enrichment (6-mer frequency, TF over GST control); in [10] it was 1.33 fold enrichment (6-mer frequency, TF over GST control); in test [11], 1.46 fold enrichment (6-mer frequency, TF over GST control); in [12] it was 1.37 fold enrichment (6-mer frequency, TF over GST control). Besides, the binding signal is 1.4 fold enrichment (6-mer frequency, TF over GST control) in [13]; 1.3 fold enrichment (6-mer frequency, TF over GST control) in [14]; 1.44 fold enrichment (6-mer frequency, TF over GST control) in test [15]; 1.29 fold enrichment (6-mer frequency, TF over GST control) in test [16]; 1.26 fold enrichment (6-mer frequency, TF over GST control) in [17]; 1.32 fold enrichment (6-mer frequency, TF over GST control) in [18].

(Values after publication PMC7862700, “An all-to-all approach to the identification of sequence-specific readers for epigenetic DNA modifications on cytosine”.)
